Data published in article PMC12135187, “A role for pH dynamics regulating transcription factor DNA-binding selectivity”.
Over roughly 1,100 sequences, “relative enrichment” has its median near 0.38; the highest 2% begin near 0.66. Only a selection was taken, and the highest values are over-represented in it overall.

Target: T1, FOXC2 DBD WT (UniProt Q99958 72-172)
T1 sequence: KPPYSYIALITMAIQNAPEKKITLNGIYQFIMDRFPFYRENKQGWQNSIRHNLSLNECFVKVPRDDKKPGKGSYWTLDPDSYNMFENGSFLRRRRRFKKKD
Experiment: SELEX-seq (GST pull-down, four rounds, 16-nt random library); pH 7.0; 20 mM HEPES, 140 mM KCl, 0.05 mM TCEP-HCl, pH 7.0, room temperature, 30 min; 2.5 uM GST-FOXC2 DBD, 0.25 uM DNA library; high values mean tight binding
Settings: protein: recombinant; tags: N-terminal GST (pGEX-6P-2); dsDNA, one strand shown
How it was run: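 GST-tagged FOXC2 DNA-binding domain (E. coli-expressed, glutathione-purified) was incubated with a DNA library carrying a 16 bp randomized region, at 0.25 μM DNA and 2.5 μM protein, for 30 min at RT in 20 mM HEPES, 140 mM KCl, 0.05 mM TCEP–HCl, pH 7. Complexes were captured on glutathione Sepharose beads, washed, heat-eluted and PCR-amplified over four rounds. Initial and selected libraries were Illumina MiniSeq sequenced. Relative enrichment came from the Bioconductor SELEX R package.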

Sequence | binding signal
GACACA | 0.296 relative enrichment
ACTTGA | 0.341 relative enrichment
CTTATC | 0.378 relative enrichment
ATCTTC | 0.665 relative enrichment
AACTAT | 0.324 relative enrichment
GCCATA | 0.387 relative enrichment
CATCCT | 0.605 relative enrichment
CTACAA | 0.352 relative enrichment
CATCCA | 0.528 relative enrichment
ATCTCT | 0.485 relative enrichment
TCAACT | 0.324 relative enrichment
ATAAGG | 0.316 relative enrichment
TTCTCT | 0.453 relative enrichment
AACAAT | 0.374 relative enrichment
GAAACA | 0.347 relative enrichment
TACGAA | 0.468 relative enrichment
ATTTAC | 0.56 relative enrichment
TACCTC | 0.625 relative enrichment
CCTCTA | 0.483 relative enrichment
ACACGT | 0.335 relative enrichment
CCACTG | 0.649 relative enrichment
CTATCA | 0.419 relative enrichment
AAAATA | 0.439 relative enrichment

Sequence | binding signal
CAAATG | 0.327 relative enrichment
AATGAT | 0.314 relative enrichment
ATGTTA | 0.428 relative enrichment
AATCGC | 0.406 relative enrichment
CATAAA | 0.596 relative enrichment
ATTTGG | 0.408 relative enrichment
GTAAAC | 0.561 relative enrichment
ACCTTA | 0.322 relative enrichment
CAATGG | 0.433 relative enrichment
TCACAA | 0.332 relative enrichment
AGATTA | 0.329 relative enrichment
ATCCAT | 0.477 relative enrichment
CAAATA | 0.707 relative enrichment
ACGACT | 0.561 relative enrichment
TAGACA | 0.44 relative enrichment
ACACGA | 0.377 relative enrichment
TCATTC | 0.646 relative enrichment
ATTGCC | 0.483 relative enrichment
GATAAA | 0.326 relative enrichment
CAAGCA | 0.489 relative enrichment
ATAGAA | 0.4 relative enrichment
AATTCC | 0.366 relative enrichment
TAATAA | 0.399 relative enrichment

Sequence | binding signal
AGTCAT | 0.491 relative enrichment
AACAGG | 0.325 relative enrichment
GCAACA | 0.23 relative enrichment
CTTTGA | 0.338 relative enrichment
CACTTA | 0.321 relative enrichment
CTTAAC | 0.232 relative enrichment
CTCTTA | 0.325 relative enrichment
AGTACT | 0.668 relative enrichment
GACTTA | 0.52 relative enrichment
AACGTT | 0.324 relative enrichment
GAAAAA | 0.304 relative enrichment
ACTTGC | 0.489 relative enrichment
AAATCC | 0.354 relative enrichment
TACTTC | 0.678 relative enrichment
TCAATC | 0.416 relative enrichment
CCATTA | 0.286 relative enrichment
ATAGCA | 0.284 relative enrichment
TAATGA | 0.31 relative enrichment
ATAAGA | 0.307 relative enrichment
GATCTA | 0.537 relative enrichment
AAATGG | 0.353 relative enrichment
CATAAG | 0.406 relative enrichment
AATTCA | 0.336 relative enrichment

Sequence | binding signal
CATCCC | 0.704 relative enrichment
TACCCA | 0.526 relative enrichment
ACTCTC | 0.499 relative enrichment
AGAATG | 0.543 relative enrichment
CCTGTG | 0.491 relative enrichment
CTCTTC | 0.799 relative enrichment
ACATCG | 0.521 relative enrichment
CTTCAT | 0.554 relative enrichment
ATACGC | 0.457 relative enrichment
GTCTTA | 0.348 relative enrichment
TACTCC | 0.566 relative enrichment
ATCTTA | 0.332 relative enrichment
ATGTTC | 0.304 relative enrichment
TTCCTA | 0.364 relative enrichment
TATAAA | 0.283 relative enrichment
AGCCTA | 0.371 relative enrichment
AGTTTA | 0.403 relative enrichment
TGCAAA | 0.311 relative enrichment
GCCAAT | 0.341 relative enrichment
ACTCGT | 0.431 relative enrichment
AGTACA | 0.385 relative enrichment
CTTAAG | 0.341 relative enrichment
ATTAAA | 0.406 relative enrichment

Sequence | binding signal
ACTTCC | 0.677 relative enrichment
CCCTGT | 0.366 relative enrichment
GGTTTA | 0.395 relative enrichment
ACTAAT | 0.328 relative enrichment
TCTGTG | 0.32 relative enrichment
ACCACT | 0.588 relative enrichment
ATATTA | 0.266 relative enrichment
AAATAT | 0.435 relative enrichment
ATAAAC | 1 relative enrichment
AATAAG | 0.686 relative enrichment
CATCTC | 0.642 relative enrichment
CATAAC | 0.226 relative enrichment
TATGAA | 0.387 relative enrichment
CAACCA | 0.261 relative enrichment
ACATGT | 0.276 relative enrichment
TTCTAC | 0.528 relative enrichment
ATAAAA | 0.231 relative enrichment
AACCAC | 0.351 relative enrichment
AACGAA | 0.281 relative enrichment
